Experiment [1] can be described thus: Cell Viability - Hek293 (AID 427;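 active means compounds whose dose-response curve shows a full or clear partial loss of cell viability, called from curve shape rather than a numeric limit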;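 further: potency means the concentration at half of the fitted maximal effect; cells exposed to compound for 40 hours at 37 °C before reading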). The settings on record: qHTS. Summed up: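 HEK293 cells in complete medium were exposed to compound for 40 hr at 37 °C, then cellular ATP was read by CellTiter-Glo luminescence. Data were normalized to DMSO (basal) and 100 uM tamoxifen (100% inhibition), and AC50 came from Hill fits.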
A short description of experiment [2]: Cellular Toxicity (caspase-3) SHSY5Y (AID 657). The method, boiled down: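 qHTS, SH-SY5Y, 1500 cells/well, 5 h pre-incubation 37 °C; compound 16 h 37 °C; Caspase-Glo 3/7 1 h RT; luminescence. Norm.: DMSO = 0, 10 uM staurosporine = 100%. Hill fit → AC50.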
A short description of experiment [3]: Cellular Toxicity (caspase-3) SK-N-SH (AID 661).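 Further: 0% = DMSO basal and 100% = 10 µM staurosporine.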 Summed up:
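Luminescent Caspase-Glo 3/7 read-out after 16 hr compound exposure of SK-N-SH neuroblastoma cells at 37 °C. Signal increase normalized to DMSO (basal) and 10 uM staurosporine (100%); AC50 from Hill equation fits of qHTS concentration-response data.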

Experiment [4] is described as follows: Cellular Toxicity (caspase-3) NIH 3T3 (AID 666).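 Further: 0% = DMSO basal and 100% = 100 µM tamoxifen stimulation.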 The method, boiled down: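 NIH 3T3, 1000 cells/well, 5 hr settle then 16 hr compound at 37°C; Caspase-Glo 3/7, 20 min RT, luminescence. DMSO = basal, 100 uM tamoxifen = 100%. Hill-equation AC50, qHTS.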
Experiment [5] can be described thus: MultiTox-Fluor Cytotoxicity Assay - LYMP1-003 - Dead Cells (AID 961). Further: nearly all actives have a fitted effect of over 70% in size. Further: potency means the concentration at half of the fitted maximal effect. Summed up: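 LYMP1-003 human lymphoblastoid cells (2500/well) exposed to compound 16 h at 37 C in complete medium; dead-cell protease read with bis-AAF-R110 fluorescence (Ex/Em 485/520) after 60 min at room temperature. Normalized to DMSO and 15 uM tetraoctylammonium bromide; AC50 from Hill fit.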

The nature of experiment [6]: Cell Viability - LYMP2-009 (AID 968). Further: nearly all actives have a fitted effect of over 55% in size. Further: potency means the concentration at half of the fitted maximal effect.
Experiment [7] is described as follows: Cell Viability - LYMP2-017 (AID 972).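 Further: cells exposed to compound for 24 hours at 37 °C; nearly all actives have a fitted effect of over 55% in size.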 Further: potency means the concentration at half of the fitted maximal effect. Summed up:
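Luminescent ATP read-out (CellTiter-Glo, 30 min RT) reports viable cell number. Cells: human lymphoblastoid line, 2500 per well, 5 hr preincubation, 24 hr compound exposure at 37 C. AC50 is derived from qHTS concentration-response data using the standard Hill model.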

Experiment [8] is described as follows: Cell Viability - LYMP2-021 (AID 974).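 Further: compound exposure lasts 24 hours at 37 °C; nearly all actives have a fitted effect of over 55% in size.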 Further: potency means the concentration at half of the fitted maximal effect. Summed up:
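ATP luminescence (CellTiter-Glo, 30 min RT) after 24 h compound exposure at 37 C; 2500 human lymphoblastoid cells/well, 5 h settle beforehand. Cytotoxicity = concentration-dependent ATP drop, AC50 by Hill fit.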

Experiment [9] in a line: Cell Viability - LYMP2-025 (AID 976). Further: potency means the concentration at half of the fitted maximal effect. Summed up:
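CellTiter-Glo luminescence (cellular ATP) after 24 h compound exposure at 37 C; LYMP2-025 human lymphoblastoid cells, 2500/well, complete medium. Tetraoctylammonium bromide positive control. AC50 by Hill equation fit of qHTS concentration-response.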

A short description of experiment [10]: Cell Viability - LYMP2-007 (AID 979).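 Further: cells exposed to compound for 24 h before reading; nearly all actives have a fitted effect of over 60% in size.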 Further: potency means the concentration at half of the fitted maximal effect. Summed up:
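qHTS cytotoxicity: 2500 cells/well, 5 hr 37 C settle, compound 24 hr 37 C, CellTiter-Glo 30 min RT, luminescence. Decrease in ATP = toxicity. AC50 by standard Hill equation; tetraoctylammonium bromide positive control.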

Experiment [11] can be described thus: Cell Viability - LYMP2-012 (AID 982).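 Further: cellular ATP by luciferase luminescence where a drop means cytotoxicity; cells exposed to compound for one day before reading; nearly all actives have a fitted effect of over 55% in size.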 Further: potency means the concentration at half of the fitted maximal effect.
Experiment [12] in a line: Cell Viability - LYMP2-020 (AID 986). Further: nearly all actives have a fitted effect of over 55% in size. Further: potency means the concentration at half of the fitted maximal effect. The method, boiled down: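 qHTS, 2500 cells/well; 5 hr then 24 hr compound exposure, 37 C; CellTiter-Glo luminescence after 30 min RT; ATP decrease taken as cytotoxicity; AC50 via Hill equation; tetraoctylammonium bromide positive control.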
A short description of experiment [13]: Cell Viability - LYMP1-002 - Assay at 24 hr (AID 993). Further: potency means the concentration at half of the fitted maximal effect. The method, boiled down:
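CellTiter-Glo luminescence (intracellular ATP) after 24 h compound exposure, 37 C, in LYMP1-002 human lymphoblastoid cells; decreased ATP taken as cytotoxicity. AC50 from standard Hill fit of concentration-response curves.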

A short description of experiment [14]: Cell Viability - LYMP1-002 - Assay at 40 hr (AID 994). Further: nearly all actives have a fitted effect of over 60% in size. Further: potency means the concentration at half of the fitted maximal effect. The method, boiled down:
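qHTS cytotoxicity; 2500 cells/well, 5 hr 37 C settle, compound 40 hr 37 C. CellTiter-Glo, 30 min RT, luminescence (ATP). Concentration-response, Hill fit → AC50. Pos. ctrl tetraoctylammonium bromide.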

The target of experiment [15] is Voltage-gated inwardly rectifying potassium channel KCNH2 (Homo sapiens) (UniProt Q12809). The experiment in a line: qHTS Assay for Small Molecule Inhibitors of the Human hERG Channel Activity (AID 588834).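 Further: lower thallium flux fluorescence means stronger hERG block; nearly all actives have a fitted effect of over 50% in size.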 Further: potency means the concentration at half of the fitted maximal effect. The method, boiled down:
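Step 1: BacMam hERG transduction of U2OS, 4 hrs RT. Step 2: overnight 37 °C, plate 2000 cells/well, 4 hr. Step 3: FluxOR load, compound 10 min, stimulate, read fluorescence.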
On the technique in general: In qHTS, concentration-response curves come from the screen itself.

A short description of experiment [16]: qHTS assay for small molecule disruptors of the mitochondrial membrane potential - 5 hr assay (AID 651755; calls by dose curve; further: nearly all actives have a fitted effect of over 40% in size; further: potency means the concentration at half of the fitted maximal effect). Summed up: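 Seed HepG2 overnight, add compound, incubate 5 hr at 37C and 5% CO2, stain 30 min with Mito-MPS, then measure monomer (490/535 nm) and aggregate (540/590 nm) fluorescence.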
For experiment [17], the target named is Peroxisome proliferator-activated receptor alpha (Homo sapiens) (UniProt Q07869). The experiment can be described thus: qHTS assay for small molecule agonists of the peroxisome proliferator-activated receptor alpha (PPARalpha) signaling pathway (AID 651778). Further: % of control where 0% means no effect. As to conditions: PathHunter PPARalpha complementation, chemiluminescence, 6 h; max response: hits give high values. The method, boiled down:
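Cells plated at 2,000/well and held overnight at 37 C, 5% CO2, then compound added by pin tool for 6 hr; after PathHunter detection reagent and 60 min at room temperature, chemiluminescence from enzyme complementation was read.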

Experiment [18] can be described thus: qHTS assay for small molecule antagonists of the retinoid-related orphan receptor gamma (ROR-gamma) signaling pathway - cell viability counter screen (AID 720652; active means well fitted curve in the direction sought with a large enough effect in the repeat runs; an effect the other way counts as inactive or inconclusive;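 further: compound exposure lasted 16 hr before ATP read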; further: potency means the concentration at half of the fitted maximal effect). The method, boiled down: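 CHO RORE-LUC/TET-ROR line, 1,000 cells/well, 37 C 5% CO2 5 hr; cpd or DMSO + doxycycline induction, 16 hr. CellTiter-Glo, 30 min RT, luminescence = ATP content.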
A short description of experiment [19]: qHTS assay for small molecule agonists of the antioxidant response element (ARE) signaling pathway measured by Nrf2-dependant transcriptional activity - cell viability counter screen (AID 720653; active means well fitted curve in the direction sought with a large enough effect in the repeat runs; an effect the other way counts as inactive or inconclusive; further: potency means the concentration at half of the fitted maximal effect; on max response: on the % scale 0 is the no-effect control and ±100 the full control effect). The settings on record: ARE-bla HepG2 viability, CellTiter-Glo ATP luminescence, 16 h; max response: hits give low values. The method, boiled down:
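ARE-bla HepG2 cells (2,000/well) rested 5 hrs at 37C/5% CO2, then exposed to compounds in DMSO for 16 hrs. Viability was read in the same wells as intracellular ATP by luminescence, 30 min at room temperature after reagent addition.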

Experiment [20] is described as follows: Cell Viability - HepG2 (AID 433; calls by dose curve;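 further: potency means the concentration at half of the fitted maximal effect; potency for ATP loss meaning cytotoxicity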). The settings on record: qHTS. The method, boiled down:
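Read-out is luciferase-based quantitation of cellular ATP as a measure of viable HepG2 cells after 40 h treatment at 37 °C. Signal decrease is scaled between DMSO-only and 100 uM tamoxifen controls, with AC50 fitted by the Hill equation.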

Structures are written as SMILES. Several values for one entry are separate records, joined by “and”; a condition that tells them apart may be missing. Equal entries are not always repeated. A number with no mark means an inactive call. Records with an inconclusive call do not appear. Activity calls are given as the source filed them. Unless noted, the call rests on the fitted dose curve; in most records, active means well fitted curve in the direction sought with a large enough effect; inconclusive means small, poorly fitted or top-dose-only effect, or another doubt; inactive means no such curve, though single readings can be large; an effect the other way counts as inactive or inconclusive. Where only a bound is given, the exact number is not on record here.

Chain of Peroxisome proliferator-activated receptor alpha (Homo sapiens) (Q07869 whole entry, looked up): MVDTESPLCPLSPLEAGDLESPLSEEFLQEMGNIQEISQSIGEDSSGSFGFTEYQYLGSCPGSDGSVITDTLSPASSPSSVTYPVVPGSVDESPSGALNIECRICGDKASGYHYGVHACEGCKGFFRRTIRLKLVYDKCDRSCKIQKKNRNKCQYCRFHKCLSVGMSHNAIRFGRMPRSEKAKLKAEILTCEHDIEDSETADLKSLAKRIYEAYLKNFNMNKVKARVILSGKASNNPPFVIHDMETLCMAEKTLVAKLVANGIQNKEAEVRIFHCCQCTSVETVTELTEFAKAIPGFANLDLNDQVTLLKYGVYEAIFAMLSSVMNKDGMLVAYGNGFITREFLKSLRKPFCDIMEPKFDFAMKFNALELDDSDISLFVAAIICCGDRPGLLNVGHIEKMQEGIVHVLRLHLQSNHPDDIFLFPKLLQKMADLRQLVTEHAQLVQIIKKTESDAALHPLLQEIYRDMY
Chain of Voltage-gated inwardly rectifying potassium channel KCNH2 (Homo sapiens) (Q12809 whole entry, looked up): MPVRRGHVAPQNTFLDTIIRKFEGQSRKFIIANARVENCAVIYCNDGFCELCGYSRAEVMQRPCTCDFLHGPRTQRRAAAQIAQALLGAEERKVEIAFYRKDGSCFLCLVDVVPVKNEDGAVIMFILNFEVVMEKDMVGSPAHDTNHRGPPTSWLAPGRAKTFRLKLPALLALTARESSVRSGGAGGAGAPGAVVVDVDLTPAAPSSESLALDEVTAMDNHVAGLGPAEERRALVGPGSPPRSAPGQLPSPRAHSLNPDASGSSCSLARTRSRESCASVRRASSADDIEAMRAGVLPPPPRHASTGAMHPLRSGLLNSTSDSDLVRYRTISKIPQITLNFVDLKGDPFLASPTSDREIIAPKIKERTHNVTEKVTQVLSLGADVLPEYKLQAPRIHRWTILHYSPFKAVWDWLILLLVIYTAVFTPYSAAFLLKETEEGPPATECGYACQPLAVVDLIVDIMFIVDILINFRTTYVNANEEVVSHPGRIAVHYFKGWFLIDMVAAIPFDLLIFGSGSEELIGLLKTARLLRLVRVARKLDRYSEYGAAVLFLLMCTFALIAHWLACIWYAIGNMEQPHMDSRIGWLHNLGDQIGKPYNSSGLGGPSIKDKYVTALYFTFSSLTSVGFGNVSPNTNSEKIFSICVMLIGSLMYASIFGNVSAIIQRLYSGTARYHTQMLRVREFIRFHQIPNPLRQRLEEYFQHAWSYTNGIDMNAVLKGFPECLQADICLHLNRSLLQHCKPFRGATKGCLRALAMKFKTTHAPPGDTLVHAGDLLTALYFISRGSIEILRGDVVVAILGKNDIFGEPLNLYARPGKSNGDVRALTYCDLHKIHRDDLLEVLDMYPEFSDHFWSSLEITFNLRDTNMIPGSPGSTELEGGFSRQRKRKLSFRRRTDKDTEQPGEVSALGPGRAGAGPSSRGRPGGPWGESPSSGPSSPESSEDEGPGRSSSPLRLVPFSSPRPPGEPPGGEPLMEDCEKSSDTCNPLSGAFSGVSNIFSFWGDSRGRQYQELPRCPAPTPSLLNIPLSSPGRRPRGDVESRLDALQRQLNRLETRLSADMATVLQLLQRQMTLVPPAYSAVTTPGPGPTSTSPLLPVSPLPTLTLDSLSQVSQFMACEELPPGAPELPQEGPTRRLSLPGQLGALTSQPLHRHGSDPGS

For the compound `O=[N+]([O-])C(Br)Br`, the Potency is over 92 µM in [1]; 12.6 µM (active) in experiment [6]; 7.94 µM (active) in [7]; 10 µM (active) in experiment [8]; 20 µM (active) in experiment [9]; 10 µM (active) in [10]. Besides, the Potency in experiment [11] was 12.6 µM (active); in experiment [12] it was 12.6 µM (active); in [15], 50.1 µM (active); in [18] it was 18.8 µM (active). Besides, the Potency result in experiment [2], in experiment [5], in experiment [13], in experiment [14] and in experiment [16] was “inactive” each time. The result in experiment [3] and in experiment [4] was inactive. The results for the max response in experiment [17] and in experiment [19] were -3.58% and -11.4%, respectively.

`O=C(O)C1C(C(=O)O)C2(Cl)C(Cl)=C(Cl)C1(Cl)C2(Cl)Cl` (stereo not given): the Potency in [1] and in experiment [20] was over 92 µM in each case. For the same compound, the Potency result in experiment [2], in [5], in experiment [6], in [7], in [8] and in [9] was “inactive” throughout. Also, the Potency entry in experiment [10], in [11], in [12], in experiment [13], in experiment [14] and in experiment [15] was “inactive” throughout. Further, the Potency result in experiment [16] and in [18] was “inactive” each time. Besides, the result in experiment [3] and in experiment [4] was inactive. Further, the figures for the max response in experiment [17] and in experiment [19] were 10.1% and 5.57%, respectively.

Consider `O=C1C2(Cl)C3(Cl)C4(Cl)C(Cl)(Cl)C5(Cl)C3(Cl)C1(Cl)C5(Cl)C24Cl` (stereo not given), for which the Potency in experiment [1] is 30.2 µM (active) and 47.2 µM (active); in [20], 31.3 µM (active) and 59.3 µM (active); in experiment [5], 31.6 µM (active) and 39.8 µM (active); in experiment [6] it was 50.1 µM (active); in experiment [7] it was 50.1 µM (active); in experiment [10], 39.8 µM (active) and 50.1 µM (active). Further, the Potency in experiment [13] is 31.6 µM (active) and 79.4 µM (active); in [14], 25.1 µM (active) and 50.1 µM (active); in [15], 17.8 µM (active) and 28.2 µM (active); in [16] it was 4.22 µM (active) and 9.44 µM (active); in experiment [18] it was 26.6 µM (active) and 29.8 µM (active). Besides, the Potency entry in experiment [2], in [11] and in [12] was “inactive” in each case. Further, the compound was called inactive in [3] and in experiment [4]. Moreover, the max response in experiment [17] was 6.14% and 11.6% and 6.69%.

Turning to `C[C@@H]1CC[C@@]2(OC1)O[C@H]1[C@@H](O)[C@H]3[C@@H]4CC[C@H]5C[C@@H](O[C@@H]6O[C@H](CO)[C@H](O[C@@H]7O[C@H](CO)[C@@H](O)[C@H](O[C@@H]8OC[C@@H](O)[C@H](O)[C@H]8O)[C@H]7O[C@@H]7O[C@H](CO)[C@@H](O)[C@H](O[C@@H]8O[C@H](CO)[C@@H](O)[C@H](O)[C@H]8O)[C@H]7O)[C@H](O)[C@H]6O)[C@H](O)C[C@]5(C)[C@H]4CC[C@]3(C)[C@H]1[C@@H]2C`, the Potency is 27.5 µM (active) in [1]; 11.9 µM (active) in experiment [20]; 10 µM (active) in experiment [5]; 12.6 µM (active) in experiment [6]; 25.1 µM (active) in [7]; 15.8 µM (active) in experiment [8]. In addition, the Potency in experiment [9] was 25.1 µM (active); in [10], 25.1 µM (active); in [11], 15.8 µM (active); in [12], 12.6 µM (active); in experiment [13], 7.94 µM (active); in [14], 7.94 µM (active). The Potency is 25.1 µM (active) in [15], 26.6 µM (active) in experiment [16], 11.9 µM (active) in [18] and 17.8 µM (active) in experiment [19]. Also, the Potency entry in [2] is “inactive”. Besides, the compound was called inactive in experiment [3] and in experiment [4]. Also, the max response in experiment [17] is -5.72%.

As for `COP(=O)(OC)O/C(=C\Cl)c1cc(Cl)c(Cl)cc1Cl`, the Potency in [20] is over 92 µM; in [11], 50.1 µM (active). Moreover, the outcome in experiment [3] and in experiment [4] was inactive. Besides, the Potency entry in [5], in [6], in [9], in [12], in experiment [13] and in [14] was “inactive” each time. The Potency result in experiment [15] and in experiment [18] was “inactive” each time. The values for the max response in experiment [17] and in experiment [19] were -3% and -14.8%, respectively.

Source of the values: PubChem BioAssay (NCATS).
